PubChem BioAssay (NCI)
Compounds without any hit were thinned out: in the full panel of roughly 83,000, 20% have a hit.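 Cell lines were cultured in 96-well plates, exposed to a single compound concentration, and assessed for percent growth 48 hours later.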 Active and inactive are the calls of the source. Rule for the calls: active = growth percent below 10; inactive = the rest.

Test system: BT-549 breast
Assay: NCI-60 one-dose screen, 48 h (100 = growth as untreated, 0 = no growth, -100 = all killed)
Settings: 10 µM unless noted

Compound | growth
COc1ccc(Cn2nc(-c3ccccc3)c3c2CCc2cnoc2-3)cc1 | 82.1% (inactive)
CCCN=C(N)c1ccc(NC(=O)c2ccc(C(=O)Nc3ccc(C(N)=NCCC)cc3)cc2)cc1 | 93.9% (inactive)
O=S(=O)(c1cccc(NC2=Nc3cccc4cccc2c34)c1)N1CCCC1 | 48% (inactive)
COc1cc2c(cc1[N+](=O)[O-])-c1ccc([N+](=O)[O-])cc1/C2=N\O | 73.1% (inactive)
COc1cccc(/C=C2\COc3ccc(-c4ccccc4)cc3C2=O)c1 | 13.1% (inactive)
Cc1ccc(C2CC(c3cccc(Nc4ccncc4)c3)=NN2c2ccccc2)cc1 (stereo not given) | 81.2% (inactive)
Cn1c2c(Cl)c(Cl)ccc2c2cc(N)[nH]c(=O)c21 | 64.2% (inactive)
OC1(c2ccc(Cl)c(C(F)(F)F)c2)CCN(CCCC(c2ccc(F)cc2)c2ccc(F)cc2)CC1 | -92.8% (active)
N#Cc1ccc(-c2ccc3c(c2)NC(=O)/C3=C\c2ccc[nH]2)cc1 | 24.1% (inactive)
C=C(C)[C@@H]1CC[C@]2(C(=O)NCC(=O)OC)CC[C@]3(C)[C@H](CC[C@@H]4[C@@]5(C)Cc6c([nH]c7ccccc67)C(C)(C)[C@@H]5CC[C@]43C)[C@@H]12 | 81.3% (inactive)
O=C(Nc1nc2ccc(S(=O)(=O)Nc3ccc(C4(C(F)(F)F)CC4)cc3)cc2[nH]1)c1cnccn1 | 44.6% (inactive)
C=Cc1cc[n+](CCCCCCCCCCCC)cc1 | 116% (inactive)
CC(c1ccccc1)n1ccnc1CO (stereo not given) | 113% (inactive)
Cn1c(COC(=O)N2CCCCC2)nc2c(N3CCOCC3)nc(-c3ccccc3)nc21 | -37.7% (active)
Clc1nc(Nc2ccccc2)nc(Nc2ccccc2)n1 | 90.5% (inactive)
COc1cc2c(cc1[N+](=O)[O-])-c1ccc([N+](=O)[O-])cc1/C2=N/NC(N)=S | 61.6% (inactive)
c1ccc(-c2nn(-c3ccccc3)[n+](-c3ccccc3-c3ccccc3)n2)cc1 | -0.13% (active)
CC(C)(C#N)N1CCN(c2ccccc2Cl)CC1 | 98.1% (inactive)

Compound | growth
O=C(CCN1CCCC1)Nc1ccc2c(NCc3ccc(F)cc3)c3ccccc3nc2c1 | 18.5% (inactive)
COc1ccc(/C=N/C2=C(C#N)C(c3ccccc3[N+](=O)[O-])c3ccc4ccccc4c3O2)cc1 (stereo not given) | 92.8% (inactive)
Cc1n[nH]c(C)c1-c1c(C)n[nH]c1C | 2.96% (active)
Nc1c(Cl)cc([N+](=O)[O-])cc1Br | 97.5% (inactive)
COc1cccc(CNCCN2C(=O)c3ccc4c5c(ccc(c35)C2=O)C(=O)N(CCNCc2cccc(OC)c2)C4=O)c1 | 96.1% (inactive)
NC(=O)CN1CCN(c2ccccc2Cl)CC1 | 99.2% (inactive)
CN1CCN(c2cc(F)c(NC3=C(Cl)C(=O)c4ncccc4C3=O)c(F)c2)CC1 | 80.5% (inactive)
O=S(=O)(NCCNc1nccc(-c2c(-c3ccc(F)c(O)c3)nc3occn23)n1)c1ccccc1 | 80.8% (inactive)
CC1(C)[C@H](O)CC[C@]2(C)[C@@H]1CC[C@@]13C[C@@H](CC[C@H]12)[C@@](O)(CO)C3 | 90.3% (inactive)
CS(=O)(=O)c1ccc(-c2cc(-c3nnc(SCC(=O)Nc4ccc(C(=O)/C=C/c5ccc(Cl)cc5)cc4)n3-c3ccccc3)c3ccccc3n2)cc1 | 108% (inactive)
COc1cc(OC)c(/C=C/C(=O)c2ccc(Nc3ncnc4ccccc34)cc2)c(OC)c1 | -29.3% (active)
CC(=O)OCCCCCNc1ccccc1 | 102% (inactive)
c1ccc(-c2nn(-c3ccccc3)[n+](-c3cccc4ccccc34)n2)cc1 | 13.4% (inactive)
Cc1cc2nc(-c3ccccc3)c(-c3ccccc3)nc2cc1C | 97.5% (inactive)
c1ccc2c(-c3c4ccsc4cc4[nH]c5ccccc5c34)c[nH]c2c1 | 33.9% (inactive)
CN1CCCC1=Nc1ccccc1 | 130% (inactive)
COc1ccc(-c2nc3sccn3c2/C=C/C(=O)c2cc(OC)c(OC)c(OC)c2)cc1 | 46.9% (inactive)

Test system: MDA-MB-435 melanoma
Assay: as above
Settings: 10 µM unless noted

Compound | growth
COc1ccc(Cn2nc(-c3ccccc3)c3c2CCc2cnoc2-3)cc1 | 28.4% (inactive)
CCCN=C(N)c1ccc(NC(=O)c2ccc(C(=O)Nc3ccc(C(N)=NCCC)cc3)cc2)cc1 | 90.2% (inactive)
O=S(=O)(c1cccc(NC2=Nc3cccc4cccc2c34)c1)N1CCCC1 | 29.3% (inactive)
COc1cccc(/C=C2\COc3ccc(-c4ccccc4)cc3C2=O)c1 | -25.8% (active)
Cc1ccc(C2CC(c3cccc(Nc4ccncc4)c3)=NN2c2ccccc2)cc1 (stereo not given) | -89.5% (active)
Cn1c2c(Cl)c(Cl)ccc2c2cc(N)[nH]c(=O)c21 | 107% (inactive)
O=S(=O)(c1ccc(N/N=C\c2ccccc2)cc1)c1ccc(N/N=C/c2ccccc2)cc1 | 68.8% (inactive)
OC1(c2ccc(Cl)c(C(F)(F)F)c2)CCN(CCCC(c2ccc(F)cc2)c2ccc(F)cc2)CC1 | -91.6% (active)
N#Cc1ccc(-c2ccc3c(c2)NC(=O)/C3=C\c2ccc[nH]2)cc1 | 102% (inactive)
C=C(C)[C@@H]1CC[C@]2(C(=O)NCC(=O)OC)CC[C@]3(C)[C@H](CC[C@@H]4[C@@]5(C)Cc6c([nH]c7ccccc67)C(C)(C)[C@@H]5CC[C@]43C)[C@@H]12 | 90% (inactive)
O=C(Nc1nc2ccc(S(=O)(=O)Nc3ccc(C4(C(F)(F)F)CC4)cc3)cc2[nH]1)c1cnccn1 | -29.8% (active)
C=Cc1cc[n+](CCCCCCCCCCCC)cc1 | 104% (inactive)
CC(c1ccccc1)n1ccnc1CO (stereo not given) | 98.4% (inactive)
Cn1c(COC(=O)N2CCCCC2)nc2c(N3CCOCC3)nc(-c3ccccc3)nc21 | -81.9% (active)
Clc1nc(Nc2ccccc2)nc(Nc2ccccc2)n1 | 108% (inactive)
c1ccc(-c2nn(-c3ccccc3)[n+](-c3ccccc3-c3ccccc3)n2)cc1 | 6.4% (active)
CC(C)(C#N)N1CCN(c2ccccc2Cl)CC1 | 97.3% (inactive)
O=C(CCN1CCCC1)Nc1ccc2c(NCc3ccc(F)cc3)c3ccccc3nc2c1 | -53.4% (active)

Compound | growth
COc1ccc(/C=N/C2=C(C#N)C(c3ccccc3[N+](=O)[O-])c3ccc4ccccc4c3O2)cc1 (stereo not given) | 98.5% (inactive)
Cc1n[nH]c(C)c1-c1c(C)n[nH]c1C | -35.9% (active)
Nc1c(Cl)cc([N+](=O)[O-])cc1Br | 91.4% (inactive)
COc1cccc(CNCCN2C(=O)c3ccc4c5c(ccc(c35)C2=O)C(=O)N(CCNCc2cccc(OC)c2)C4=O)c1 | 118% (inactive)
NC(=O)CN1CCN(c2ccccc2Cl)CC1 | 103% (inactive)
CN1CCN(c2cc(F)c(NC3=C(Cl)C(=O)c4ncccc4C3=O)c(F)c2)CC1 | -75.8% (active)
O=S(=O)(NCCNc1nccc(-c2c(-c3ccc(F)c(O)c3)nc3occn23)n1)c1ccccc1 | 28.1% (inactive)
CC1(C)[C@H](O)CC[C@]2(C)[C@@H]1CC[C@@]13C[C@@H](CC[C@H]12)[C@@](O)(CO)C3 | 107% (inactive)
CS(=O)(=O)c1ccc(-c2cc(-c3nnc(SCC(=O)Nc4ccc(C(=O)/C=C/c5ccc(Cl)cc5)cc4)n3-c3ccccc3)c3ccccc3n2)cc1 | 101% (inactive)
COc1cc(OC)c(/C=C/C(=O)c2ccc(Nc3ncnc4ccccc34)cc2)c(OC)c1 | -79.1% (active)
O=[N+]([O-])c1cccc(-c2nc(-c3ccc(Cl)cc3Cl)cn2-c2ccccc2)c1 | -39.5% (active)
CC(=O)OCCCCCNc1ccccc1 | 111% (inactive)
c1ccc(-c2nn(-c3ccccc3)[n+](-c3cccc4ccccc34)n2)cc1 | -50.3% (active)
FCc1nc2nc(Cl)c(Cl)nc2[nH]1 | 107% (inactive)
Cc1cc2nc(-c3ccccc3)c(-c3ccccc3)nc2cc1C | 93% (inactive)
c1ccc2c(-c3c4ccsc4cc4[nH]c5ccccc5c34)c[nH]c2c1 | 1.93% (active)
COc1ccc(-c2nc3sccn3c2/C=C/C(=O)c2cc(OC)c(OC)c(OC)c2)cc1 | 29.8% (inactive)
